According to the supplement of paper PMC10338343:
± gives the standard deviation. The full ranking holds about 8,200 sequences; the median of “pre-steady-state target cleavage rate” is about 0.024, and the highest 2% start at about 1.3. For the sample, the highest values were picked, then their nearest neighbours and some sequences at random.

System: MIWI (PIWIL1) piRISC loaded with L1MC piRNA (30 nt)
Experiment: pre-steady-state target cleavage rate (min^-1); MIWI and MILI are mouse PIWI proteins and EfPiwi is from a freshwater sponge; tags in brackets are library labels; higher = faster piRNA-guided slicing of the target
Conditions: guide: L1MC piRNA 5'p-UAACUAAAUACUAUGCAAGCUGUAGGUCCU
Outline: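 In HEPES–potassium acetate buffer at 33 °C, […] transcribed, DNA-blocked target RNA library was mixed with 1 nM active affinity-purified piRISC carrying one synthetic guide, with or without 500 nM GTSF1 partner protein, for 0–8 or 0–960 min. Uncleaved targets were sequenced and normalised to depth and to weakly complementary targets; three trials were pooled and k3 was capped at 0.0001 min^-1. The pre-steady-state cleavage rate followed from a burst-and-steady-state fit.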

[1] = auxiliary factor: 500 nM mouse GTSF1
[2] = auxiliary factor: none (no GTSF1)
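Also: 1 nM active piRISC with 0.1 nM target library at 33 °C single turnover.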

Sequence	pre-steady-state target cleavage rate [1]	pre-steady-state target cleavage rate [2]
UGGGCCUACAGCUUGCAUAGUAUUUAGUUA	1.39 ± 0.08	0.0716 ± 0.013
UCCUGGAAGAGCUUGCAUAGUAUUUACAAA	0.0945 ± 0.02	
UCCUACUACAGCUUGCAUAGUAUUUAGUUA	0.886 ± 0.036	0.057 ± 0.0085
UGGACCUACAGCGUGCAUAGUAUUUAGUUA	1.43 ± 0.065	0.0647 ± 0.013
UGGAGGUACAGCUUGCAUAGUAUUUAGUAA	0.794 ± 0.065	0.0463 ± 0.0071
AGGUCCUUCAGCUUGCAUAGUAUUUAGUUA	1.42 ± 0.05	0.0947 ± 0.018
UCCUGGAAACAGCUUGCAUAGUAUUUAGUUA	1.34 ± 0.051	0.0675 ± 0.012
UCCUCCUACAGCUUGCAUGGUAUUUAGUUA	1.66 ± 0.078	0.0582 ± 0.011
UCGAGCUACAGCUUGCAUAGUAUUUAGUAA	1.08 ± 0.082	0.0348 ± 0.0066
UGGUCCUACAGCUUGGAUAGUAUUUAGUUA	1.22 ± 0.038	0.0568 ± 0.0069
UGGACCUACAGCUUGCAUAGUAUGUAGUUA	0.332 ± 0.041	0.0171 ± 0.0041
UCCUGGUACAGCUUGCAUAGUUUUUAGUAA	0.177 ± 0.037	0.0195 ± 0.0054
UCCUGGAUGUCCAUGCAUAGUAAUUAGUUA	0.00537 ± 0.0047	
UCCACCAACAGCUUGCAUAGUAUUUAGUUA	1.06 ± 0.037	0.0618 ± 0.011
AGGACCUACAGCUUGCAUAGUAGUUUAGUUA	0.47 ± 0.036	0.0209 ± 0.006
AGGGACCUACAGCUUGCAUAGUAUUUAGUUA	1.31 ± 0.086	0.102 ± 0.021
UCCUGGUACAGCUUGCAUAGUUAUUAGUUA	0.115 ± 0.018	0.018 ± 0.0051
UCCACCAACAGCUAGCAUAGUAUUUAGUUA	0.97 ± 0.033	0.0197 ± 0.0045
UCCACCUACAGCUUGCUUAGUAUUAAGUUA	0.31 ± 0.03	0.00763 ± 0.0016
AGGACCUACAGCUUGCAUAGUAUUAGUUA	0.385 ± 0.053	0.00372 ± 0.003
UCCUGCUACAGCUUGGUUAGUAUUUUCAAA	0.00524 ± 0.0039	
UGGACCUACAGCUACCAUAGUAUUUAGUUA	0.493 ± 0.043	0.00241 ± 0.0021
UCCUGGAACAGCAUGCAUAGUAUUUAGUAA	0.695 ± 0.061	0.0107 ± 0.0026
AGGAGCAACAGCUUGCAUAGUAUUUAGUUA	1.67 ± 0.069	0.0907 ± 0.016
UCCUGGAUGAGCUUGCAUAGUAUUUAUUUA	0.267 ± 0.055	0.025 ± 0.0077
AGGACCUACAGCAUUGCAUAGUAUUUAGUUA	1.28 ± 0.12	0.0689 ± 0.014
